Counter-ions that a name gives are not always drawn. A number with no mark means an inactive call.
Assays:
Conditions in all cases: 20 µM
[1] = test system: Salmonella enterica typhimurium; assay: growth AUC normalised to DMSO control (fraction of control); higher = less growth inhibition, active = hit call of the paper
Procedure, shortened: (§1)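 After two anaerobic passages, pathogens were added at a starting OD578 of 0.01 to pre-reduced mGAM plates holding compound at 20 μM with 1% DMSO; hemin and NAD were supplemented for Haemophilus parainfluenzae. Sealed with breathable membranes, plates were read at OD578 hourly for 24 h, in three biological replicates. The trapezoidal rule, applied up to the exponential-to-stationary transition, gave the growth-curve AUC, which was normalised to DMSO controls on the same plate.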

[2] = test system: Shigella flexneri; assay: as above
Procedure, shortened: as §1

[3] = test system: Vibrio cholerae; assay: as above
Procedure, shortened: as §1

[4] = test system: Yersinia pseudotuberculosis; assay: as above
Procedure, shortened: as §1

[5] = test system: P. vulgatus RND KO; assay: growth AUC normalised to DMSO control (median) (fraction of control); higher = less growth inhibition, active = hit call of the paper
Procedure, shortened: (§2)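 For normalised area under the curve, growth curves were truncated at entry into stationary phase, integrated by the trapezoidal rule and divided against vehicle wells on the same plate. The curves came from strains passaged twice overnight without oxygen and then grown in mGAM in 96-well plates at a starting OD578 of 0.01. Each well held an approved-drug library compound at 20 μM with 1% DMSO, and OD578 was read hourly for 24 h in an anaerobic incubator. Values are medians of three biological replicates.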

[6] = test system: P. vulgatus WT; assay: as above
Procedure, shortened: as §2

[7] = test system: S. enterica typhimurium WT; assay: as above
Procedure, shortened: as §2

[8] = test system: S. enterica typhimurium tolC KO; assay: as above
Procedure, shortened: as §2
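Throughout, for growth AUC normalised to DMSO control (median): active when median AUC fell below 0.1.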

Row | Structure (SMILES) | growth AUC normalised to DMSO control [1] | growth AUC normalised to DMSO control [2] | growth AUC normalised to DMSO control [3] | growth AUC normalised to DMSO control [4] | growth AUC normalised to DMSO control [5] | growth AUC normalised to DMSO control [6] | growth AUC normalised to DMSO control [7] | growth AUC normalised to DMSO control [8]
1 | COc1cnc(NS(=O)(=O)c2ccc(N)cc2)nc1 [Sulfameter] | 1 | 0.986 | 1.01 | 1 | 0.992 | 1 | 0.993 | 0.993
2 | CCN(CC)CC(=O)Nc1c(C)cccc1C [Lidocaine hydrochloride] | 0.999 | 1.02 | 1.01 | 1 | 1.02 | 1.03 | 0.963 | 0.996
3 | O=C(CCCN1CC=C(n2c(=O)[nH]c3ccccc32)CC1)c1ccc(F)cc1 [Droperidol] | 0.989 | 0.985 | 0.892 | 0.98 | 0.982 | 0.976 | 0.99 | 0.936
4 | Clc1ccc(C(c2ccccc2Cl)C(Cl)Cl)cc1 (stereo not given) [Mitotane] | 1 | 0.999 | 1.07 | 1.02 | 0.97 | 0.94 | 1 | 0.957
5 | N[C@@H](C(=O)N[C@@H]1C(=O)N2C(C(=O)O)=C(Cl)CS[C@H]12)c1ccccc1 [Cefaclor hydrate] | 0.492 (active) | 0.153 (active) | 1.03 | 0.209 (active) | 1.04 | 1.05 | 1.07 | 1.01
6 | CN(C)CCCOc1nn(Cc2ccccc2)c2ccccc12 [Benzydamine hydrochloride] | 1 | 0.958 | 0.892 | 0.991 | 0.993 | 1.01 | 0.988 | 0.959
7 | CC/C(=C(\c1ccccc1)c1ccc(OCCN(C)C)cc1)c1ccccc1 [Tamoxifen citrate] | 1.01 | 1.01 | 1 | 0.981 | 0.968 | 0.978 | 1 | 1.01
8 | COc1ccc2c(c1)N(C[C@H](C)CN(C)C)c1ccccc1S2 [Methotrimeprazine maleate salt] | 1.01 | 1.03 | 1 | 0.99 | 1.04 | 1.02 | 0.995 | 0.954
9 | CCCCN(CCCC)CCCOC(=O)c1ccc(N)cc1 [Butacaine] | 0.988 | 1.01 | 0.981 | 1 | 1.05 | 1.04 | 1.01 | 1
10 | COc1c(O[C@@H]2O[C@H](CO)[C@@H](O)[C@H](O)[C@H]2O)cc2c(c1OC)-c1ccc(SC)c(=O)cc1[C@@H](NC(C)=O)CC2 [Thiocolchicoside] | 0.993 | 0.98 | 1 | 0.988 | 1.01 | 0.999 | 1 | 1
11 | CC(C)N1CCN(c2ccc(OCC3COC(Cn4cncn4)(c4ccc(Cl)cc4Cl)O3)cc2)CC1 (stereo not given) [Terconazole] | 0.962 | 0.982 | 1 | 0.989 | 1.06 | 1.04 | 1.01 | 0.97
12 | O=C(O)Cc1ccc(-c2ccccc2)cc1 [Felbinac] | 1.03 | 0.977 | 0.996 | 0.994 | 1 | 1.01 | 1.01 | 0.988
13 | Nc1nc(F)nc2c1ncn2[C@@H]1O[C@H](CO)[C@@H](O)[C@@H]1O [Fludarabine] | 0.963 | 0.933 | 0.997 | 0.988 | 0.994 | 0.999 | 0.994 | 0.991
14 | CNNCc1ccc(C(=O)NC(C)C)cc1 [Procarbazine hydrochloride] | 1 | 1.02 | 1 | 0.992 | 1.06 | 1.05 | 1.01 | 1
15 | CCOC(=O)[C@@](C)(N)Cc1ccc(O)c(O)c1 [Methyldopate hydrochloride] | 0.999 | 1.04 | 1.06 | 1.02 | 0.964 | 1.02 | 1.01 | 1.02
16 | O=C(O)c1ccccc1OP(=O)(O)O [Fosfosal] | 0.983 | 0.984 | 0.994 | 0.988 | 1 | 1.02 | 1 | 1.01
17 | c1ccc(-c2ccc(C(c3ccccc3)n3ccnc3)cc2)cc1 (stereo not given) [Bifonazole] | 1.01 | 1.04 | 1 | 1.02 | 0.983 | 1 | 0.999 | 0.92
18 | CCOC(=O)/C=C(C)/C=C/C=C(C)/C=C/c1c(C)cc(OC)c(C)c1C [Etretinate] | 1.01 | 1.03 | 0.998 | 1 | 1.03 | 1.06 | 1 | 0.991
19 | CCN1CCCC1CNC(=O)c1cc(S(=O)(=O)CC)c(N)cc1OC (stereo not given) [Amisulpride] | 0.998 | 1 | 1.01 | 0.99 | 1.02 | 1.01 | 1.01 | 0.995
20 | CCCNC(C)C(=O)Nc1c(C)csc1C(=O)OC (stereo not given) [Articaine hydrochloride] | 0.949 | 1.03 | 1.08 | 1.03 | 1.04 | 1.06 | 1.01 | 0.997
21 | CCN(CC)C(C)CN1c2ccccc2Sc2ccccc21 (stereo not given) [Ethopropazine hydrochloride] | 0.972 | 0.999 | 0.918 | 0.995 | 0.272 | 0.246 | 0.993 | 0.951
22 | O=C1c2ccccc2S(=O)(=O)N1CCCCN1CCN(c2ncccn2)CC1 [Ipsapirone] | 0.991 | 0.99 | 0.957 | 0.998 | 1 | 1.01 | 0.989 | 1.01
23 | COc1ccc(CC2c3cc(OC)c(OC)cc3CC[N+]2(C)CCC(=O)OCCCCCOC(=O)CC[N+]2(C)CCc3cc(OC)c(OC)cc3C2Cc2ccc(OC)c(OC)c2)cc1OC (stereo not given) [Atracurium besylate] | 1 | 1.05 | 1.01 | 1 | 1.04 | 1.04 | 0.983 | 1.01
24 | CC(=O)[C@H]1CC[C@H]2[C@@H]3C=CC4=CC(=O)CC[C@@]4(C)[C@@H]3CC[C@]12C [Dydrogesterone] | 1 | 0.986 | 0.99 | 1.01 | 1.02 | 1.04 | 1.01 | 0.909
25 | Nc1c(Br)cc(Br)cc1CN[C@H]1CC[C@H](O)CC1 [Ambroxol hydrochloride] | 0.979 | 0.987 | 0.963 | 1 | 0.955 | 0.961 | 0.982 | 0.991
26 | COc1ccc(Cl)cc1C(=O)NCCc1ccc(S(=O)(=O)NC(=O)NC2CCCCC2)cc1 [Glibenclamide] | 0.984 | 1.02 | 1.03 | 1.01 | 0.953 | 0.956 | 1.01 | 1
27 | CCc1nc(N)nc(N)c1-c1ccc(Cl)cc1 [Pyrimethamine] | 0.915 (active) | 0.851 (active) | 0.908 | 0.932 | 0.57 | 0.288 | 0.93 | 0.66
28 | Clc1ccc(C(Cn2ccnc2)OCc2ccsc2Cl)c(Cl)c1 (stereo not given) [Tioconazole] | 0.986 | 0.984 | 0.909 | 1.07 | 0.932 | 0.929 | 1 | 0.903
29 | Cc1cc(CC(=O)O)n(C)c1C(=O)c1ccc(Cl)cc1 [Zomepirac sodium salt] | 0.997 | 1 | 0.995 | 1 | 0.992 | 1.01 | 0.991 | 1.02
30 | CCN(CC)CCOC(=O)C1(c2ccc([N+](=O)[O-])cc2)CCCC1 [Nitrocaramiphen hydrochloride] | 0.993 | 0.993 | 0.974 | 0.996 | 1.03 | 1.05 | 1 | 1

— the supplement of paper PMC12350171
